Experimental data published in PubChem BioAssay AID623959 (National Center for Advancing Translational Sciences (NCATS), 2012).
In all, about 1,400 compounds went through this assay and fewer than 10 were called active. Another 8% or so got no clear call; they are omitted. These entries were drawn from the full list. A number with no mark means an inactive call. The call rests on the fitted dose curve; in most records, active means well fitted curve in the direction sought with a large enough effect; inconclusive means small, poorly fitted or top-dose-only effect, or another doubt; inactive means no such curve, though single readings can be large or run the other way.

These molecules were tested against Transient receptor potential cation channel subfamily V member 1 (Homo sapiens) (UniProt Q8NER1) (assay: qHTS Assay for Compounds that Act as Potentiators of the Vanilloid Receptor 1: Hit Validation). Conditions: TRPV1-expressing cells, Fluo-8 calcium influx, capsaicin EC20; series mostly up to 42.1 µM; activity change, positive = potentiation: at the top concentration.
Transient receptor potential cation channel subfamily V member 1 (Homo sapiens), sequence (Q8NER1 whole entry, looked up): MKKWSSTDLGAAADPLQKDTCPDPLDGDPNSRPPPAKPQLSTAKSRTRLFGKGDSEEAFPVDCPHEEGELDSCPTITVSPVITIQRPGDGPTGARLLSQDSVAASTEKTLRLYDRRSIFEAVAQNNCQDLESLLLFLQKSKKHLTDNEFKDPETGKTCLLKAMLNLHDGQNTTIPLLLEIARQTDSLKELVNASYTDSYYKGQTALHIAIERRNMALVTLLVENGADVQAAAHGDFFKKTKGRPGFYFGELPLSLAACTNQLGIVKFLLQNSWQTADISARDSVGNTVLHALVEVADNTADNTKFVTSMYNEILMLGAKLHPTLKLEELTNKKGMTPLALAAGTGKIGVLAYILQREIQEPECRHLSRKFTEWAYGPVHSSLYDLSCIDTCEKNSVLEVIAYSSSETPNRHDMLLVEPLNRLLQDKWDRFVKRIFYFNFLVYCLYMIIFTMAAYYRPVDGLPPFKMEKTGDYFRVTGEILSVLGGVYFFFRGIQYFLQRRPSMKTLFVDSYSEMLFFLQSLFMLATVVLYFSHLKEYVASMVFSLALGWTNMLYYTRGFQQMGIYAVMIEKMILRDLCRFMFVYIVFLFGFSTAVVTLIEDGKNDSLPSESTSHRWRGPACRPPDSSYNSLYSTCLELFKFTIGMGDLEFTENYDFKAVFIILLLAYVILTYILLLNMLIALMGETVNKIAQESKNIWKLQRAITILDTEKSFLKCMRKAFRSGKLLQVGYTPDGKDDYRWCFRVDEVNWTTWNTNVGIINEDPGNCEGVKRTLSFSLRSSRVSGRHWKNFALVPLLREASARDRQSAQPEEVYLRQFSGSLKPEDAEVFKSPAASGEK
Excerpt: The transient receptor potential ion channel, family V, number 1, (TRPV1) is one of the most important molecular transducers of painful stimuli and a potential target for analgesic drug development. Although recent clinical trials with orthosteric antagonists have not produced a successful drug because of a hyperthermia side effect and their tendency to block thermal noxious pain, this ion channel is undeniably well placed in the pain pathway, and the idea of blocking pain signals before they enter the CNS is an excellent concept and of proven efficacy when TRPV1 agonists are used. We propose a new approach involving allosteric modulation to impose an activity-dependent constraint within the context of inflammation and tissue damage that would alter the responsiveness of the channel in a way that an orthosteric vanilloid antagonist cannot achieve. We believe that the allosteric modulator approach has not been explored for this target. The main goal of this proposal is to identify additional, new, potent allosteric modulators of TRPV1 that can be used to investigate TRPV1 function. Our recent report provides evidence of proof of concept, but the compounds are just at the edge of utility in terms of potency. […] The question of whether they can be used as analgesic agents is complex, but if suitable compounds are identified then testing for analgesic properties will be conducted. Compounds identified as agonists were re-tested in the primary screen for hit validation. NIH Chemical Genomics Center [NCGC] NIH Molecular Libraries Probe Centers Network [MLPCN] MLPCN Grant: MH089480 Assay Submitter (PI): Michael Iadarola, National Institute of Dental and Cranofacial Research
Upon TRPV1 activation in TRPV1 cells, the channel opens and extracellular cations flow through the channel into the cytosol. A calcium binding dye (Fluo-8) becomes fluorescent when bound to calcium. This dye is pre-loaded into cells and is used as a marker for calcium influx. The amount of accumulated calcium is precisely quantified using the FDSS kinetic reader and the calcium dye. For the HTS assay, freshly prepared cells are plated at a density of 2000/well in 3 ul medium in 1536-well plates and cultured overnight at 35.5C. Cells will be loaded with 1 ul of the homogeneous calcium dye (ABD Bioquest) at room temperature for 40 to 90 minutes. Plates will be loaded into the FDSS kinetic reader and a 1 sec / cycle for 10 second baseline signal will be measured. Compound library will then be added with a pintool at 23 nl and measured kinetically for 3 minutes. This portion of the read is considered the agonist portion of the screen. Following the 3 minutes of incubation, an on board pipettor will deliver 1 ul of capsaicin for a final concentration equal to the EC20. Signal will be measured kinetically for an additional 2 minutes. This portion of the read is considered the allosteric enhancer portion of the screen. The FDSS reader has a standard filter set capable of measuring calcium bound Fluo-8 (ex=480 and em=520 nm).
Potency means the concentration at half of the fitted maximal effect.
Wherever activity change, positive = potentiation is given: % of control where 0% means no effect.

SMILES | activity change, positive = potentiation [%] | Potency
CCOc1ccc(NS(=O)(=O)c2ccc(OCC(=O)NCCCOC)cc2)cc1 | 2.17 | –
CC(=O)NCC(=O)N(Cc1ccco1)C1(C(=O)NC2CCCC2)CCCCC1 | 2.18 | –
NC(=O)C1(c2ccccc2)OC1c1ccccc1 (stereo unspecified) | -9.87 | –
COc1ccccc1-c1cc2ccccc2[nH]1 | -5.83 | –
COC(=O)C(C(=O)Nc1nc2ccccc2s1)C1CCCC1 (stereo unspecified) | -7.89 | –
COc1ccc(Cn2nc(-c3ccccc3)c(N3CCCCC3)cc2=O)cc1 | -39.1 | –
Cc1cc(C)c(NS(=O)(=O)c2ccc(NC(=O)CCC(=O)O)cc2)c(C)c1 | -6.46 | –
CCS(=O)(=O)C1=NN2C(=N)/C(=C\c3ccc(OCCOc4cccc(OC)c4)c(OC)c3)C(=O)N=C2S1 | -8.22 | –
CC(C)C[C@H](NC(=O)c1nc[nH]c1C(=O)N1CCC(C)CC1)C(=O)OCc1ccccc1 | -10.6 | –
Cc1ccc(NCc2n[nH]c(=S)n2-c2ccccc2)c(C)c1 | 9.07 | –
COc1cc(C)nc(-c2csc(C)n2)n1 | 7.2 | –
Cc1cccnc1NC(N)=S | -7.17 | –
CC(=O)c1cccc(NC(=O)N2C3CCC2CC(NC(=O)Nc2ccccc2)C3)c1 (stereo unspecified) | 4.86 | –
COc1cccc(CNC(=S)Nc2cccc(Cl)c2C)c1 | -38.9 | –
CC(C)Oc1ccc(NC(=O)c2ccncc2)cc1 | -33.9 | –
N#Cc1ccccc1N1CCN(C(=O)c2ccc(NC(=O)c3ccc(Br)o3)cc2)CC1 | -2.51 | –
Cc1cc(NS(=O)(=O)c2ccc(NC(=O)COc3ccc(Cl)cc3)cc2)no1 | -10.6 | –
Cc1ccc2c(c1)[C@H]1[C@H](CO2)[C@H](c2ccccc2)[C@]2(C)C(=O)Nc3cc(Cl)ccc3C(=O)N12 | 3 | –
CC(=O)NS(=O)(=O)c1ccc(NC(=O)CC(C)c2ccccc2)cc1 (stereo unspecified) | -3.07 | –
C(=N\Nc1nn2cnnc2c2ccccc12)/c1ccco1 | -9.75 | –
Cc1ccc(NC(=O)CCS(=O)(=O)c2ccc3c(c2)NC(=O)C(C)S3)cc1Cl (stereo unspecified) | 1.02 | –
CC(C)(C)OC(=O)NCCCC[C@H](NC(=O)c1nc[nH]c1C(=O)NCc1ccc(CNC(=O)OC(C)(C)C)cc1)C(=O)OC(C)(C)C | 0.195 | –

SMILES | activity change, positive = potentiation [%] | Potency
COc1ccc(C(=O)N/N=C/c2ccc(OC)c(CSc3ccccn3)c2)cc1 | 6.12 | –
O=C(O)c1ccc(NC(=O)c2ccccc2Br)c(NC(=O)c2ccccc2Br)c1 | -9.56 | –
COc1ccc(C(=O)Nc2nc3ccccc3s2)cc1 | -36 | –
CCc1ccc(OCCCC(=O)NCc2ccccc2)cc1 | -4.09 | –
O=C(CSc1nc2ccccc2[nH]1)c1ccccc1F | 3.85 | –
CN(Cc1c(O)ccc2c1oc(=O)c1ccccc12)C1CCCCC1 | -11.4 | –
COc1ccc(C2=NCCn3nc4ccccc4c32)cc1 | 5.29 | –
Cc1cccc(C)c1OCC(=O)Nc1cccc(S(=O)(=O)N2CCCC2)c1 | -3.66 | –
CC(/C=C/c1ccc2c(c1)OCO2)=N\NC(=O)c1ccccc1 | 6.97 | –
CCc1ccc(/C=N/NC(=O)c2c[nH]c3ccccc23)s1 | -39 | –
O=C(Cc1nc2ccccc2[nH]1)c1ccc(Cl)cc1 | 3.7 | –
CC(=O)N1CCN(c2ccc(NC(=O)C(c3ccccc3)c3ccccc3)cc2)CC1 | -5.18 | –
CCOC(=O)c1c(C)c(C(=O)NCC2CCCO2)c(C)n1C (stereo unspecified) | -7.81 | –
O=C(O)c1ccc(Br)cn1 | -5.55 | –
CC(C)(C)C(=O)NNC(=O)c1ccc(Oc2cc(Cl)cc(Cl)c2)o1 | 0.968 | –
CCCCn1c(=O)[nH]c(=O)c2c1nc(-c1ccc(OC)c(Br)c1)n2CC(C)C | -3.67 | –
COc1ccc(-c2cn3cc(C)ccc3n2)cc1OC | -5.92 | –
CCC(C)Sc1cccc(-c2nc3ccc(Cl)cn3c2NCc2ccccc2)c1 (stereo unspecified) | -38.7 | –
Cn1cccc1C(=O)NC(=O)COC(=O)c1cc([N+](=O)[O-])ccc1Cl | 8.04 | –
Cc1sc2ncn(CC(=O)Nc3cccc(S(N)(=O)=O)c3)c(=O)c2c1-c1ccccc1 | -4.7 | –
COc1ccc([C@@H]2CC=C(C(=O)O)[C@H](c3cccc(Cl)c3)N2S(=O)(=O)c2ccc(Cl)cc2)cc1 | -6.72 | –
CCOC(=O)c1c(C)[nH]c(C)c1C(=O)CN1C(=O)NC(CC(C)C)C1=O (stereo unspecified) | 0.659 | –

SMILES | activity change, positive = potentiation [%] | Potency
CN1CCN(S(=O)(=O)c2ccc(NC(=O)c3ccc(F)cc3)cc2)CC1 | -2.3 | –
O=C(NNC(=O)c1cccc(O)c1)Nc1ccc([N+](=O)[O-])cc1 | 3.43 | –
CS(=O)(=O)Nc1nc2ccccc2[nH]1 | -7.67 | –
Cc1ccc2c(c1)nnn2C1CCN(C(=O)NCc2ccccc2)CC1 | -31.2 | –
CC(=O)Nc1cc(-c2ccccc2)ccc1O | -32.7 | –
CCn1c(Cc2c(C)[nH]c3ccccc23)nnc1SCC(=O)NCc1ccccc1 | 12.1 | –
O=C(/C=C/c1cccc2ccccc12)N1CCOCC1 | -31.4 | –
CC(=O)c1cccc(Nc2nc(-c3ccccc3)nc3ccccc23)c1 | -6.61 | –
CC1CC(C)CN(C(=O)c2cc(S(=O)(=O)N3CCCCC3)ccc2Cl)C1 (stereo unspecified) | -37.9 | –
CCc1ccc(NC(=O)C2CCCN(S(=O)(=O)c3c(C)[nH]c(=O)[nH]c3=O)C2)cc1 (stereo unspecified) | -5.4 | –
Cc1oc(-c2cccs2)nc1CS(=O)CC(=O)NCCc1ccccc1 (stereo unspecified) | -3.43 | –
CCOC(=O)C1=C(O)C(=O)N(CCCn2ccnc2)C1c1ccc(C)cc1 (stereo unspecified) | 6.89 | –
Cn1nc(CC(=O)Nc2ccc3c(c2)OCCO3)c2ccccc2c1=O | 4.52 | –
O=[N+]([O-])c1ccc(O)c(/C=N/Nc2ccccc2[N+](=O)[O-])c1 | 8.79 | –
Cc1ccc(/C=C2\CCC3=C2OC(N)=C(C#N)C3c2ccc(C)cc2)cc1 (stereo unspecified) | – | 8.05 µM (active)
O=S(=O)(c1ccc2c(c1)OCCO2)N1CCN(c2cccc(Cl)c2)CC1 | 4.01 | –
CC(=O)c1ccc(Nc2ncnc3c2oc2ccccc23)cc1 | -38.7 | –
Cc1nc(Nc2cccc(Cl)c2)c2oc3ccccc3c2n1 | -38.3 | –
COc1cc(/C=N/NC(=S)Nc2cccnc2)cc(OC)c1OC | -9.74 | –
CCN(CC(=O)Nc1ccccc1OC)CC(=O)Nc1sccc1C#N | 5.9 | –
CCOC(=O)[C@H]1[C@H]2COc3ccc(Cl)cc3[C@@H]2N2C(=O)c3ccc(C)cc3NC(=O)[C@@]12C | -38.4 | –
CCN1C(=O)[C@@H]2[C@@H](c3ccc(-c4ccc(F)cc4)cc3)N3CCCC[C@@]3(C(=O)OC)[C@@H]2C1=O | -8.18 | –

SMILES | activity change, positive = potentiation [%] | Potency
CC(C)NC(=O)C1CC=CCC1C(=O)O (stereo unspecified) | -2.64 | –
CCC(=O)Nc1cccc(NC(=O)c2ccc3c(c2)OCCO3)c1 | -9.67 | –
CCc1cccc(C)c1NC(=S)N(CCCN1CCN(C)CC1)Cc1cccs1 | -8.28 | –
COc1ccc(S(=O)(=O)N2CCCC2)cc1C(=O)O | -4.69 | –
COc1ccc(C(=O)Nc2ccc3ncccc3c2)cc1 | -33.5 | –
CCc1ccc(/C=C2/SC(N3CCOCC3)=NC2=O)cc1 | -37.3 | –
CCOC(=O)C(C(=O)OCC)c1cc(Br)c2noc3c2c1C(=O)c1ccccc1-3 | – | 3.6 µM (active)
NC(=O)c1ccc(-n2nnnc2Oc2ccccc2C(=O)N2CCOCC2)cc1 | 1.65 | –
COc1ccc(Nc2nc(C)nc3c2oc2ccccc23)cc1 | -37.7 | –
CC(=O)Nc1cccc(NC(C)=O)n1 | -5.38 | –
CCOCc1c(C(=O)Nc2ccc(OC)nc2)oc2ccccc12 | -32.4 | –
O=[N+]([O-])C1C(c2ccccc2)=NOC1c1ccccc1O (stereo unspecified) | -9.52 | –
Cc1cc(C)c(C#N)c(Cl)n1 | -10.6 | –
Cc1ccc(OCC(=O)c2c[nH]c3ccccc23)c([N+](=O)[O-])n1 | -9.4 | –
N=C1/C(=C\c2ccc(-c3ccc(C(=O)O)cc3)o2)C(=O)N=C2SC=C(c3ccccc3)N12 | 24.5 | –
Cc1ccc(S(=O)(=O)NCC(c2cccnc2)N2CCOCC2)cc1 (stereo unspecified) | -3.52 | –
Cc1nc([N+](=O)[O-])c(C(=O)OCc2ccccc2)n1C | -4.18 | –
COc1ccc(CNC(=O)CCSc2ccc(F)cc2)cc1OC | -34.4 | –
Cn1ncc([N+](=O)[O-])c1C(=O)Nc1ccccc1 | -1.33 | –
COCCNC(=O)CCc1c(C)nc2c(c(C)nn2-c2ccc(C)cc2)c1C | -38.5 | –
Cc1ncsc1CCC(=O)N1CCCC(Nc2ccc(C(C)C)cc2)C1 (stereo unspecified) | -39.8 | –
Cc1c(=O)n(OCc2ccccc2F)c2ccccc2[n+]1[O-] | 0.445 | –

SMILES | activity change, positive = potentiation [%] | Potency
COc1ccc(Cc2c(N)nc(C)nc2N)cc1 | -6.3 | –
CCC(=O)N(CCc1ccccc1)Cc1cc2cccc(C)c2[nH]c1=O | -38.2 | –
COc1ccccc1Nc1ncnc2c1cnn2-c1cccc(C)c1 | -37.7 | –
COc1ccc(-n2c(SCC(N)=O)nc3nc4c(cc3c2=O)COC(C)(C)C4)cc1 | 13.3 | –
Nn1c(Cc2ccccc2)nc2cc(Cl)ccc2c1=O | -8.59 | –
Cc1ccc(NC(=O)CSc2nnc(-c3ccccn3)n2C)cc1 | 0.532 | –
CCc1ccc(NC(=O)c2ccc(S(=O)(=O)NCc3cccnc3)cc2)cc1 | -35.4 | –
COc1ccc(NC(=O)CCCSc2nc(-c3ccco3)cc(C(F)(F)F)n2)cc1OC | -38.7 | –
CCOC(=O)N1CCN(CCC(=O)Nc2cccc(Cl)c2C)CC1 | -5.78 | –
C=C(C(=O)Nc1ccccc1)c1ccc(C)cc1 | -6.44 | –
Cc1c(N=c2scc(-c3ccccc3)n2C)c(=O)n(-c2ccccc2)n1C | 4.71 | –
COc1ccc(CNC(=S)Nc2cccc(F)c2)cc1 | -32.8 | –
O=C(O/N=C1\CCS(=O)(=O)c2sccc21)c1c(F)cccc1F | 6.48 | –
CCOC(=O)C(Cc1ccccc1)C(=O)Nc1cccc(C)c1 (stereo unspecified) | -5.17 | –
O=C(Cn1c(NCCCO)nc2ccccc21)c1ccc(Cl)cc1 | -7.03 | –
CC(C)c1ccc(OCC(=O)Nc2ccncc2)cc1 | -38.4 | –
CCCCC(=O)Nc1ccc(C(=O)Nc2ccc(S(=O)(=O)N3CCCC3)cc2)cc1 | -8.84 | –
COCCN(CCOC)S(=O)(=O)c1ccc(C(=O)Nc2nnc(C3CC3)o2)cc1 | -6.89 | –
